# Source: PubChem BioAssay
# Shiga toxin inh = Shiga toxin inhibition; inhibition, % at 38.7 µM; AID 2315; Vero cells, Shiga toxin protein synthesis inhibition reporter; actives 9.2% (n = 290,000); in the data active = inhibition mostly above about 28%, no sharp cut-off; inactive = mostly below about 43%; also: 0% is about no effect
# AMA1-RON2 inh = AMA1-RON2 (P. falciparum) interaction inhibition; AlphaScreen AMA1-biotinylated RON2 peptide binding; Potency, µM (titrated, usually from 58.2 µM), for the others: at the top dose activity change, negative = inhibition, most hits filed as inhibitors; actives 0.2% (n = 360,000); AID 720542; active = well fitted inhibition curve with a large enough effect; inconclusive = small, poorly fitted or top-dose-only effect; inactive = no such curve, though single readings can be large or run the other way;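 also: potency is read from the fitted curve at half-maximal effect; 0% = vehicle wells and -100% = peptide control; nearly all actives have a fitted effect of over 45% in size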
#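 AMA1 (3D7) with his tag at 25 nM final met compounds first, then biotinylated RON2 peptide at 25 nM; detection used donor plus acceptor beads, 10 µg/mL apiece, read by AlphaScreen after 30 min at room temperature.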
# CHX counter = counter-screen for Shiga toxin inhibitors: cycloheximide protein synthesis inhibition; cell reporter, cycloheximide protein synthesis inhibition counterscreen; max response, %; actives 12% (n = 300,000); AID 2314; in the data active = max response mostly above about 13%, no sharp cut-off; inactive = mostly below about 14%; also: read at 38.3 µM for the half of the compounds with a filed dose; 0% is about no effect
# Lassa entry inh = blocks Lassa virus binding to or entry into cells; Potency, µM (highest dose often 37.9 µM), for inactives: top-dose activity change, negative = inhibition, most hits filed as inhibitors; AID 540256; actives 1.2% (n = 300,000); Lassa virus pseudotype entry inhibition, cell reporter; calls by dose curve; tested in HEK293 cells; also: potency is read from the fitted curve at half-maximal effect; % is scaled to controls: 0 for no effect and ±100 for the full control effect; nearly all actives have a fitted effect of over 50% in size
# Marburg entry inh = inhibitors of Marburg virus binding or cell entry | Marburg virus pseudotyped entry inhibition, cell reporter | Potency, µM (top dose mostly 37.8 µM), for inactives: at the top dose activity change, negative = inhibition, hits mostly inhibitors | actives 1.8% (n = 300,000); calls by dose curve; tested in HEK293 cells; also: potency is read from the fitted curve at half-maximal effect; % is scaled to controls: 0 for no effect and ±100 for the full control effect
# The depositor's hits bear a star; ? = inconclusive; · = no result shown; [ ] = dose if it differs, or a comment. The full list was thinned out, with hits kept by preference.
SMILES,Shiga toxin inh,AMA1-RON2 inh,CHX counter,Lassa entry inh,Marburg entry inh
O=C(Nc1nc2c(Cl)ccc(Cl)c2s1)c1ccco1,-12,2%,-4,·,·
O=C(c1ccccc1)c1c[nH]cc1-c1ccccc1,7,-11%,-1,3%,4%
ClC1(Cl)CC1CSc1nc2ccccc2[nH]1 (stereo not drawn),61,13%,42*,·,-1%[46.1 µM]
O=C(O)c1ccccc1C(=O)c1ccc(Cl)cc1,-4,-5%,-1,·,·
CC1=C(C(=O)Nc2ccccc2)C(c2ccccc2Cl)n2ncc(C(=O)Nc3cccc(C)c3)c2N1 (stereo not drawn),·,·,·,-4%[46.1 µM],·
Cc1cc(C)n(-c2ccc(OCC(=O)O)nn2)n1,-13,16%,6,-25%,11%
CCCCCCCCn1c2c(c(=N)c3ccccc31)CCC2,23,2%,1,?,?
O=C(O)c1ccccc1C(=O)c1ccc(-c2ccccc2)cc1,92*,-8%,44*,·,·
COCc1cc(C)nc2sc(C(=O)Nc3ccc(OC)cc3)c(N)c12,84,13%,29*,·,·
CCOc1ccccc1CNC(=O)Cc1ccc(NC(=O)N2CCCCc3ccccc32)cc1,·,·,·,4.5µM*,·
O=c1[nH]c(SCc2c(F)cccc2Cl)nc2c1CCC2,·,·,·,0%[46.1 µM],22%[46.1 µM]
Cc1[nH]c2ccccc2c1C(=O)C(=O)N1CCOCC1,11,10%,-2,·,·
CC12CCC=CC1C(c1ccc(C(F)(F)F)cc1)N(Cc1ccccc1)C2=O (stereo not drawn),-14,·,0,·,·
CCN(C(=O)CSc1nc2ccccc2n1CC(=O)Nc1ccc(F)cc1F)c1ccccc1,·,·,·,11µM*,·
COC(=O)CCCNC(=O)CCc1nnc(-c2ccc(-c3ccccc3)cc2)o1,·,8%,·,·,·
COc1ccc(C(=O)Nc2cc3c(oc2=O)CCCC3=O)cc1,42,?,25*,?,4%[46.1 µM]
O=C(Nc1cc2c(oc1=O)CCCC2=O)c1cccc(Cl)c1,61*,7%,15,2%,7%
CC(C)NC(=S)N/N=C1\CCCCC1C1CCCCC1 (stereo not drawn),15,-7%,-5,-11%,?
O=C(O)CCC(=O)Nc1ccc(C(=O)OCC(=O)c2ccc(Cl)cc2Cl)cc1,-17,-7%,-3,1%,8%
COCc1cc(C)nc2sc(C(=O)Nc3nccs3)c(N)c12,50,139%,42*,·,·
COCc1cc(C)nc2sc(C(=O)Nc3cccc(OC)c3)c(N)c12,66*,27%,54*,·,·
O=C(c1c[nH]cc1-c1ccccc1)c1cccc2ccccc12,2,?,5,-16%,12µM*
CCCN(CCC)C(=O)C1CCN(c2cc(C)nc3c(-c4ccc(Cl)cc4)c(C)nn23)CC1,·,·,·,1%[46.1 µM],2%[46.1 µM]
CCn1c(SCC(=O)Nc2ccc(C(C)=O)cc2)nc2ccccc21,107*,-10%,42*,5%,?
CC(NC(=O)CCc1nnc(-c2ccc(-c3ccccc3)cc2)o1)c1nccs1 (stereo not drawn),36,-10%,14*,?,?
SMILES,Shiga toxin inh,AMA1-RON2 inh,CHX counter,Lassa entry inh,Marburg entry inh
O=C(C1=C(c2ccccc2)C(=O)c2ccccc2C1=O)c1ccccc1,34,?,20,2.6µM*,?
COc1ccc2c(c1OC)C(=O)N(c1cccc(C)c1)C2=O,56,-15%,43*,17%,10%
Cc1ccc(C(=O)c2c[nH]cc2-c2ccccc2)cc1,-32,2%,17*,21%,-2%
Cc1cc(C)c2c(N)c(C(=O)Nc3nccs3)sc2n1,-2,-8%,11,?,?
Cc1ccc(S(=O)(=O)c2nc(-c3ccco3)oc2SC(C)c2ccccc2)cc1 (stereo not drawn),·,·,·,-18%[46.1 µM],-20%[46.1 µM]
CCc1ccc(-n2c(=O)c3c4c(sc3n(CC(=O)N3CCC(C)CC3)c2=O)CCC4)cc1,·,·,·,2%[46.1 µM],16%[46.1 µM]
CC1CCN(CCCn2c(SCC(=O)Nc3ccccc3Cl)nc3ccccc3c2=O)CC1,-20,-3%,-10,6.3µM*,?
COC1=C(c2ccccc2)C(=O)c2ccccc2C1=O,12,-29%,-2,-17%,4%
O=C(O)CSc1nc2ccccc2[nH]1,-4,-5%,1,-5%,2%
O=C(CCc1nnc(-c2ccc(-c3ccccc3)cc2)o1)NCCc1ccccn1,59,39%,18*,?,?
O=c1c2ccccc2nc(SCC2CCCCO2)n1-c1ccccc1 (stereo not drawn),17,0%,1,?,-1%
CCN(CC)C(=S)SCC(=O)c1c(C)[nH]c2ccccc12,22,-13%,15*,0%,?
O=C(Nc1nc2ccc(Br)cc2s1)c1ccco1,·,8%,30*,?,?
CCCCOc1ccc(-n2nc(C)cc2C)nn1,55*,1%,29*,30%,16%
Cc1[nH]c2ccccc2c1C(=O)CCl,-1,-9%,-1,·,·
O=C(Nc1ccccc1-c1nc2ccccc2s1)c1ccco1,106*,33%,39*,-13%,-16%
CC(c1nccs1)N(C)C(=O)CCc1nnc(-c2ccc(-c3ccccc3)cc2)o1 (stereo not drawn),28,-10%,26*,·,·
CCOc1ccc2nc(SCC3CC3(Cl)Cl)[nH]c2c1 (stereo not drawn),114*,-2%,55*,?,?
CN(Cc1ccccc1)C(=O)CN1C(=O)c2ccccc2C1=O,·,-1%,-3,-6%,?
Cn1c(=O)n(C)c2cc(N3CCCCC3)c(NC(=O)c3cccc(Cl)c3)cc21,-4,22%,-2,23%[46.1 µM],23%[46.1 µM]
c1ccc2[nH]c(SCC3CCCCO3)nc2c1 (stereo not drawn),105*,-2%,34*,-11%,?
CN(C)S(=O)(=O)c1ccc2c(c1)c(=O)c(C(=O)N1CCN(c3cccc(Cl)c3)CC1)cn2C,·,·,·,-2%[46.1 µM],?
CCOC(=O)CSc1nnc(CNc2ccc(Cl)cc2)n1-c1ccccc1,23,-5%,11,5%,-3%
COc1cc(N2CCCC2)ccc1[N+](=O)[O-],42,-15%,11,-2%,?
CCCNS(=O)(=O)c1cccc(C(=O)OCc2cc(=O)oc3cc(OC)ccc23)c1,61,-3%,19*,?,?
SMILES,Shiga toxin inh,AMA1-RON2 inh,CHX counter,Lassa entry inh,Marburg entry inh
COc1ccc(Cc2[nH]n3c(=O)c(Cl)c(C)nc3c2-c2ccccc2)cc1,10,-14%,4,11%[46.1 µM],2%[46.1 µM]
CCNC(=O)c1ccc(NC(=O)N2CCCCc3ccccc32)cc1,·,·,·,-2%[46.1 µM],·
Fc1ccc(NC(=S)N2CCCc3ccccc32)cc1,51*,-3%,10,-14%,11%
CCN1C(=NCc2cccc(Cl)c2)NC(c2cccc(C(F)(F)F)c2)C(C(=O)OC)=C1C (stereo not drawn),·,·,·,-42%[14.3 µM],-25%[14.2 µM]
COc1ccc2c(COC(=O)CNS(=O)(=O)c3ccccc3)cc(=O)oc2c1,·,-5%,·,·,·
Cc1nn(Cc2ccccc2)c(Cl)c1C(=O)NCc1ccco1,-2,1%,10,-29%,-11%
CN(Cc1ccsc1)C(=O)Cn1cc(Br)ccc1=O,78*,16%,29*,-16%[46.1 µM],14%[46.1 µM]
